Several values for one entry are separate records, joined by “and”; a condition that tells them apart may be missing. Identical values can stand only once. In all, about 5,500 compounds went through this assay and about 2,000 (36%) were called active. Another 18% or so got no clear call; they are omitted. Cut-off read from the data, not from the text of the source: active = normalized growth mostly below about 0.91 (no sharp cut-off); inconclusive = no clear call, values can overlap the other calls; inactive = mostly above about 0.92. Some of the results follow.
Assay: chemical genetic growth profiling, strain panel (AID 1159580);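 note: tested at 20 µM; growth read once vehicle control cultures reached saturation at 30 °C; 1 = growth at the plate median or of vehicle wells; lower values mean less growth of the strain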
Conditions: S. cerevisiae deletion strains, growth OD

Measured: normalized growth

C[C@@H]1CC(Cl)CC[C@H]1C(=O)OC(C)(C)C (some centres not stated)
inactive: locus YAL013W, strain DEP1, active compounds read low 0.987 | locus YAL021C, strain ccr4, active compounds read low 1.02 | locus YAL026C, strain drs2, active compounds read low 0.973 | locus YAL030W, strain snc1, active compounds read low 0.982 | locus YBL061C, strain skt5, active compounds read low 0.983 | locus YBR009C, strain hhf1, active compounds read low 0.948 | locus YBR021W, strain FUR4, active compounds read low 0.976 | locus YBR023C, strain chs3, active compounds read low 0.98 | locus YBR171W, strain sec66, active compounds read low 0.979 | locus YBR229C, strain ROT2, active compounds read low 0.992 | locus YBR231C, strain swc5, active compounds read low 0.986 | locus YBR279W, strain paf1, active compounds read low 0.993 | locus YCL011C, strain gbp2, active compounds read low 0.979 | locus YCL016C, strain dcc1, active compounds read low 0.98 | locus YCL029C, strain bik1, active compounds read low 0.98 | locus YCL061C, strain MRC1, active compounds read low 0.983 | locus YCL069W, strain vba3, active compounds read low 0.985 | locus YCR088W, strain abp1, active compounds read low 0.987 | locus YDL005C, strain med2, active compounds read low 0.991 | locus YDL035C, strain GPR1, active compounds read low 0.995 | locus YDL040C, strain nat1, active compounds read low 0.982 | locus YDL074C, strain BRE1, active compounds read low 0.948 | locus YDL101C, strain DUN1, active compounds read low 0.985 | locus YDL134C, strain PPH21, active compounds read low 0.997 | locus YDL185W, strain tfp1, active compounds read low 0.952 | locus YDL192W, strain arf1, active compounds read low 0.983 | locus YDR001C, strain nth1, active compounds read low 0.976 | locus YDR069C, strain doa4, active compounds read low 0.97 | locus YDR101C, strain arx1, active compounds read low 0.969 | locus YDR137W, strain rgp1, active compounds read low 0.93 | locus YDR150W, strain NUM1, active compounds read low 0.984 | locus YDR159W, strain sac3, active compounds read low 0.915 | locus YDR162C, strain NBP2, active compounds read low 0.992 | locus YDR195W, strain ref2 0.961 | locus YDR297W, strain sur2, active compounds read low 0.981 | locus YDR318W, strain mcm21, active compounds read low 0.988 | locus YDR334W, strain swr1, active compounds read low 0.978 | locus YDR335W, strain msn5, active compounds read low 0.981 | locus YDR388W, active compounds read low 0.994 | locus YDR392W, strain spt3, active compounds read low 0.774 | locus YDR502C, strain sam2, active compounds read low 0.992 | locus YEL003W, strain gim4, active compounds read low 0.976 | locus YEL037C, strain rad23, active compounds read low 0.983 | locus YEL061C, strain CIN8 (second series), active compounds read low 0.984 | locus YEL061C, strain CIN8, active compounds read low 0.989 | locus YER015W, strain faa2, active compounds read low 0.986 | locus YER016W, strain bim1, active compounds read low 0.975 | locus YER110C, active compounds read low 0.986 | locus YER111C, strain swi4, active compounds read low 0.964 | locus YER155C, strain BEM2 (second series), active compounds read low 0.956 | locus YER155C, strain BEM2, active compounds read low 0.997 | locus YER167W, strain BCK2, active compounds read low 0.993 | locus YFR010W, strain ubp6, active compounds read low 0.98 | locus YGL078C, strain dbp3, active compounds read low 0.983 | locus YGL086W, strain mad1, active compounds read low 1 | locus YGL167C, strain pmr1, active compounds read low 0.973 | locus YGL173C, strain kem1, active compounds read low 0.968 | locus YGL227W, strain vid30, active compounds read low 0.988 | locus YGL240W, strain doc1, active compounds read low 0.978 | locus YGL248W, strain PDE1, active compounds read low 0.995 | locus YGL253W, strain hxk2, active compounds read low 0.969 | locus YGR078C, strain PAC10, active compounds read low 0.971 | locus YGR135W, strain pre9, active compounds read low 0.988 | locus YGR229C, strain SMI1, active compounds read low 0.909 | locus YGR252W, strain gcn5, active compounds read low 1.19 | locus YHR013C, strain ard1, active compounds read low 0.95 | locus YHR027C, strain rpn1, active compounds read low 0.981 | locus YHR030C, strain SLT2, active compounds read low 0.982 and 1.01 | locus YHR079C, strain IRE1 (second series), active compounds read low 0.985 | locus YHR079C, strain IRE1, active compounds read low 1.01 | locus YHR094C, strain hxt1, active compounds read low 0.972 | locus YHR129C, strain ARP1, active compounds read low 0.985 | locus YHR142W, strain chs7, active compounds read low 1.01 | locus YHR200W, strain rpn10, active compounds read low 0.997 | locus YIL066C, strain RNR3, active compounds read low 0.995 | locus YIL073C, strain SPO22, active compounds read low 0.96 | locus YIL125W, strain kgd1, active compounds read low 0.987 | locus YIR030C, strain dcg1, active compounds read low 0.993 | locus YJL092W, strain hpr5, active compounds read low 0.984 | locus YJL095W, strain BCK1 (second series), active compounds read low 0.984 | locus YJL095W, strain BCK1, active compounds read low 1 and 1.01 | locus YJL115W, strain asf1, active compounds read low 0.993 | locus YJL129C, strain trk1, active compounds read low 0.975 | locus YJL134W, strain LCB3, active compounds read low 0.99 | locus YJL154C, strain vps35, active compounds read low 0.98 | locus YJL164C, strain tpk1, active compounds read low 1 | locus YJL166W, strain qcr8, active compounds read low 0.986 | locus YJL168C, strain set2, active compounds read low 0.979 | locus YJL187C, strain SWE1 (second series), active compounds read low 0.975 | locus YJL187C, strain SWE1, active compounds read low 0.986 | locus YJR043C, strain POL32, active compounds read low 0.977 | locus YJR066W, strain TOR1, active compounds read low 0.939
